Assay [1] is described as follows: qHTS assay for small molecules that induce genotoxicity in human embryonic kidney cells expressing luciferase-tagged ATAD5 (AID 651632). Note: nearly all actives have a fitted effect of over 15% in size. Note: potency is the fitted concentration of half-maximal effect. The method in brief:
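Reporter cells (HEK293T) express luciferase-tagged ATAD5, a protein that accumulates after DNA damage. Treat 16 hr at 37C/5% CO2, add Amplite, wait 30 min at RT, and read luminescence.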
Background: In qHTS, concentration-response curves come from the screen itself.

Assay [2] is described as follows: qHTS assay for small molecule agonists of the p53 signaling pathway - cell viability (AID 651633; calls by dose curve; note: nearly all actives have a fitted effect of over 30% in size; note: potency is the fitted concentration of half-maximal effect). In a few lines: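 p53RE-bla cells were treated with compound for 16 hours at 37 C. Cytotoxicity was then measured as CellTiter-Glo luminescence after 30 min at room temperature.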
Assay [3] is described as follows: qHTS assay for small molecules that induce genotoxicity in human embryonic kidney cells expressing luciferase-tagged ATAD5 - cell viability (AID 651634; calls by dose curve; note: nearly all actives have a fitted effect of over 25% in size; note: potency is the fitted concentration of half-maximal effect). The method in brief: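 Seeding of 2,000 HEK293T ATAD5-luciferase cells per well preceded pin-tool compound transfer. Plates sat 15.5 hr at 37C under 5% CO2, then fluorescence was read after 30 min with CellTiter-Fluor.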

Assay [4] in a line: qHTS assay for small molecule disruptors of the mitochondrial membrane potential (AID 720635). Note: potency is the fitted concentration of half-maximal effect. The method in brief:
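HepG2 cells exposed to compound 1 hr at 37C, then Mito-MPS dye 30 min. Ratio read of aggregate (540/590 nm) versus monomer (490/535 nm) fluorescence.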

Assay [5] can be described thus: qHTS assay to test for compound auto fluorescence at 590 nm (red) in HepG2 cells (AID 720674). The method in brief:
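HepG2 cells, 2,000 per well in MEM with 10% FBS, attached overnight at 37 C, then got 23 nL compound or DMSO. After 1 hr at 37 C, 5% CO2, red fluorescence was read at 540/590 nm against Rose Bengal sodium as reference.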

Assay [6] can be described thus: qHTS assay to test for compound auto fluorescence at 535 nm (green) in HepG2 cells (AID 720675).
Assay [7] is described as follows: qHTS assay to test for compound auto fluorescence at 460 nm (blue) in HEK293 cells (AID 720678). Note: potency is the fitted concentration of half-maximal effect. In a few lines: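 HEK293, 2,000 cells/well, 10% dialyzed FBS; attach 4-5 hr 37C; pin compound or DMSO; o/n 37C/5% CO2; fluorescence 405/460 nm; triamterene-equivalent units.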
Assay [8] in a line: qHTS assay to test for compound auto fluorescence at 590 nm (red) in HEK293 cells (AID 720679). In a few lines: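 Intensity at 540nm excitation and 590nm emission is reported as Rose Bengal sodium-equivalent autofluorescence. Measurements followed overnight exposure (37C, 5% CO2) of HEK293 cells, 2,000 per well, to 23 nL compound.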
The nature of assay [9]: qHTS assay for small molecule disruptors of the mitochondrial membrane potential - cell viability (AID 720634; calls by dose curve;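 note: human HepG2 liver cancer cells; series mostly up to about 83 µM; nearly all actives have a fitted effect of over 20% in size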). In a few lines: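 Measuring cytotoxicity alongside mitochondrial potential, the screen quantified ATP by luminescence in HepG2 cells after 1 hr compound incubation and a 30 min room-temperature CellTiter-Glo step.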

Several values for one entry are separate records, joined by “and”; a condition that tells them apart may be missing. Identical values can stand only once. Results filed as inconclusive are left out. Some compounds were tested as several samples or in several runs, with calls that do not always agree. Activity calls are given as the source filed them. Unless noted, calls come from the whole dose curve; as a rule, active = well fitted curve in the direction sought with a large enough effect in the repeat runs; inconclusive = weak or mixed curves; inactive = no such curve, though single readings can be large; an effect the other way counts as inactive or inconclusive.
% is set by controls: 0 for no effect and ±100 for the full control effect; tags give direction and shape of the fitted curve or compound fluorescence and quenching.

`CCCC1CCC(=O)CC1`: the Potency result in assay [1], in assay [2], in assay [3], in [4], in [5] and in assay [6] was “inactive” each time. Also, the Potency entry in [7] and in assay [8] was “inactive” each time.

Take `Cc1ccc(C)cc1`: the Potency entry in [1], in assay [2], in assay [3], in assay [9], in assay [4] and in [5] was “inactive” each time. Further, the Potency entry in [6], in assay [7] and in assay [8] was “inactive” in each case.

Turning to `CC(N=C(NC#N)Nc1ccncc1)C(C)(C)C` (configuration not stated), the Potency result in assay [1], in [2], in [3], in assay [9], in assay [4] and in assay [6] was “inactive” throughout. In addition, the Potency result in assay [7] and in assay [8] was “inactive” each time.

For the compound `CCCCCCCCCCOC(=O)c1ccccc1C(=O)OCCCCCCCC`, the Potency entry in [1], in assay [2], in [3], in [4], in [5] and in assay [6] was “inactive” throughout. Further, the Potency entry in assay [7] and in assay [8] was “inactive” in each case.

In the case of `CCOc1ccc2ccccc2c1C(=O)N[C@@H]1C(=O)N2[C@@H]1SC(C)(C)[C@@H]2C(=O)O`, the Potency entry in [1], in assay [2], in assay [3], in [9] and in assay [4] was “inactive” each time. In assay [5], the fluorescence, relative to Rose Bengal is 0.528% [at 18.6 µM] (inactive). The fluorescence, % of triamterene in assay [7] was 0.458% [at 18.6 µM] (inactive). Also, the fluorescence, % of fluorescent control in assay [8] was 0.326% [at 18.6 µM] (inactive).

As for `CCCCCCCCCCC[C@@H](C[C@@H]1OC(=O)[C@H]1CCCCCC)OC(=O)[C@H](CC(C)C)NC=O`, the Potency result in assay [1], in assay [2], in assay [3], in [9], in assay [5] and in assay [6] was “inactive” throughout. For the same compound, the Potency result in [7] and in assay [8] was “inactive” in each case.

As for `Cc1c(C)c([N+](=O)[O-])c(C(C)(C)C)c([N+](=O)[O-])c1C`, the Potency result in assay [1], in assay [2], in [3], in assay [5], in assay [6] and in assay [7] was “inactive” each time. The Potency entry in assay [8] was “inactive”. Besides, in assay [4], the Potency was 30.6 µM (active).

For `CC1(C)CCC[C@]2(C)[C@H]3CCO[C@]3(C)CC[C@@H]12`, the Potency entry in [1], in assay [2], in [3], in assay [5], in assay [6] and in assay [7] was “inactive” throughout. For the same compound, the Potency result in [8] was “inactive”.

Consider `Cc1ccc(C(C)C)cc2c(C)ccc1-2`, for which the Potency entry in [1], in assay [2], in assay [3], in assay [4], in assay [5] and in assay [6] was “inactive” in each case. The Potency entry in assay [7] and in assay [8] was “inactive” throughout.

For the compound `CCN(CC)C(=O)c1cc(S(=O)(=O)Cc2ccccc2)c(N2CCC(c3ccccc3)CC2)cc1N(CC)CCN(C)C`, the Potency entry in assay [1], in [5], in assay [6], in assay [7] and in assay [8] was “inactive” throughout. For the same compound, the Potency in assay [2] and in assay [3] was 29.8 µM (active) in each case.

Turning to `c1ccc(C(O[C@@H]2CCCN(CCc3ccc4c(c3)OCO4)C2)c2ccccc2)cc1`, the Potency result in assay [1], in assay [2], in [3], in assay [5], in [6] and in assay [7] was “inactive” throughout. Also, in assay [8], the Potency entry is “inactive”.

For `O=C1c2ccccc2C(=O)N1SC1CCCCC1`, the Potency result in assay [1], in assay [3], in assay [5], in assay [6], in assay [7] and in assay [8] was “inactive” in each case. Moreover, the Potency in [2] was 68.5 µM (active) and inactive; in assay [4], 54.4 µM (active) and 48.6 µM (active).

With `C=CC(=O)OCCOC(=O)C=C`, the Potency in [1] was 21.7 µM (active); in [3], 61.1 µM (active). In addition, the Potency result in assay [2], in assay [9], in assay [6], in assay [7] and in assay [8] was “inactive” throughout.

On to `Cc1cc(C)c(/C=C2\C(=O)Nc3ccccc32)[nH]1`, for which the Potency result in [1], in assay [3], in assay [9], in assay [5], in assay [6] and in [7] was “inactive” throughout. Further, the Potency result in assay [8] was “inactive”. The figures for the Potency in assay [2] and in assay [4] were 2.66 µM (active) and 10.6 µM (active), respectively.

For the compound `CCCC[P+](C)(CCCC)CCCC`, the Potency result in [1], in assay [2], in assay [3], in [5], in assay [6] and in assay [7] was “inactive” throughout. The Potency result in [8] was “inactive”. The Potency in assay [4] was 13.9 µM (active).

As for `Nc1cc(Cl)c(O)c(Cl)c1`, the Potency result in assay [1], in assay [3], in [9], in assay [6] and in assay [8] was “inactive” each time. The Potency in [4] is 7.7 µM (active).

As for `O=C(c1ccc(O)c(O)c1)c1ccc(O)cc1O`, the Potency entry in [1], in assay [9], in [5], in [6] and in assay [8] was “inactive” throughout. For the same compound, the Potency in [4] was 3.85 µM (active); in assay [7] it was 31.6 µM [fluorescent] (active).

For `CCCNCCC`, the Potency entry in assay [3], in assay [4], in [5], in [6], in assay [7] and in [8] was “inactive” throughout.

Turning to `COC(C)=O`, the Potency entry in assay [1], in assay [3], in [9], in [4], in [6] and in assay [7] was “inactive” throughout. Further, the Potency entry in [8] was “inactive”.

Consider `OCCN1CCN(CCCN2c3ccccc3Sc3ccc(C(F)(F)F)cc32)CC1`, for which the Potency result in [1], in assay [9], in assay [5], in assay [7] and in [8] was “inactive” throughout. In addition, the Potency in assay [2] is 26.6 µM (active).

In the case of `C/C=C/C=C/COC(=O)C(C)C`, the Potency entry in assay [1], in assay [3], in [9], in assay [4], in assay [5] and in assay [6] was “inactive” each time. For the same compound, the Potency result in assay [7] was “inactive”.

On to `CC[C@H](C)COC(=O)/C=C/c1ccc(N=Cc2ccc(OC)cc2)cc1`, for which the Potency entry in assay [2], in assay [3], in assay [5], in assay [6] and in assay [7] was “inactive” each time. Also, in [4], the Potency is 30.6 µM (active).

Turning to `Clc1ccnc(Cl)n1`, the Potency entry in assay [1], in [3], in assay [9], in assay [5], in assay [6] and in assay [7] was “inactive” each time. Further, in [8], the Potency result was “inactive”.

Turning to `Cc1cc(C(C#N)c2ccc(Cl)cc2)c(Cl)cc1NC(=O)c1cc(I)cc(I)c1O` (configuration not stated), the Potency entry in assay [1], in assay [5], in assay [6], in [7] and in assay [8] was “inactive” in each case. Further, the Potency was 3.35 µM (active) in [2] and 2.37 µM (active) in assay [4].

The values are drawn from PubChem BioAssay (Tox21).
